Experimental data from PubChem BioAssay (Tox21).
Where “and” joins values, the source holds several entries; their conditions need not be identical. Identical values can stand only once. Records with an inconclusive call do not appear. Calls of active or inactive are those of the source. Unless noted, calls follow the shape of the full dose curve.

How the values were obtained:
[1] = qHTS assay to identify small molecule antagonists of the sonic hedgehog signaling (Shh) pathway (AID 1259369); also: nearly all actives have a fitted effect of over 45% in size; also: potency is read from the fitted curve at half-maximal effect
Procedure, shortened: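 Antagonist mode: compound added to 3T3 Gli1-Luc cells followed by conditioned-medium stimulation, 24 h at 37 C, 5% CO2. Inhibition taken as loss of Gli1-driven luciferase luminescence.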

[2] = qHTS assay to identify small molecule agonists of the androgen receptor (AR) signaling pathway in the presence of an antagonist - cell viability counter screen (AID 1259379; active = well fitted curve in the direction sought with a large enough effect in the repeat runs; an effect the other way counts as inactive or inconclusive; also: nearly all actives have a fitted effect of over 25% in size; also: potency is read from the fitted curve at half-maximal effect;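 as to activity change, negative = cytotoxicity: MDA-kb2 human breast cancer cells carrying an MMTV luciferase reporter; series mostly up to about 92 µM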)
Procedure, shortened: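 Cytotoxicity counter-screen run in the same wells as the nilutamide-challenged (3.0 µM final) AR agonist assay in MDA-kb2 cells. Compounds tested at 15 concentrations for 16 h, 37 °C without CO2; CellTiter-Fluor fluorescence read.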

[3] = qHTS assay to identify small molecule antagonists of the estrogen receptor beta (ER-beta) signaling pathway - cell viability counter screen (AID 1259382; active = well fitted curve in the direction sought with a large enough effect in the repeat runs; an effect the other way counts as inactive or inconclusive; also: nearly all actives have a fitted effect of over 55% in size; also: potency is read from the fitted curve at half-maximal effect;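 as to activity change, negative = cytotoxicity: HEK293T cells carrying ER-beta-UAS-bla reporter stimulated with estradiol; series mostly up to about 92 µM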)
Procedure, shortened: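 Cytotoxicity was measured in the same wells by CellTiter-Glo luminescence after 30 min at room temperature. Cells were ER-beta-bla HEK293T in charcoal-stripped serum, given compound together with 1 nM E2 and incubated 16 h at 37C.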

[4] = molecular target: Estrogen receptor (Homo sapiens) (UniProt P03372); test: qHTS assay to identify small molecule agonists of the estrogen receptor alpha (ER-alpha) signaling pathway in the presence of an antagonist (AID 1259383); also: top concentration of the series differs between compounds; nearly all actives have a fitted effect of over 15% in size
Estrogen receptor (Homo sapiens), sequence (P03372 whole entry, looked up): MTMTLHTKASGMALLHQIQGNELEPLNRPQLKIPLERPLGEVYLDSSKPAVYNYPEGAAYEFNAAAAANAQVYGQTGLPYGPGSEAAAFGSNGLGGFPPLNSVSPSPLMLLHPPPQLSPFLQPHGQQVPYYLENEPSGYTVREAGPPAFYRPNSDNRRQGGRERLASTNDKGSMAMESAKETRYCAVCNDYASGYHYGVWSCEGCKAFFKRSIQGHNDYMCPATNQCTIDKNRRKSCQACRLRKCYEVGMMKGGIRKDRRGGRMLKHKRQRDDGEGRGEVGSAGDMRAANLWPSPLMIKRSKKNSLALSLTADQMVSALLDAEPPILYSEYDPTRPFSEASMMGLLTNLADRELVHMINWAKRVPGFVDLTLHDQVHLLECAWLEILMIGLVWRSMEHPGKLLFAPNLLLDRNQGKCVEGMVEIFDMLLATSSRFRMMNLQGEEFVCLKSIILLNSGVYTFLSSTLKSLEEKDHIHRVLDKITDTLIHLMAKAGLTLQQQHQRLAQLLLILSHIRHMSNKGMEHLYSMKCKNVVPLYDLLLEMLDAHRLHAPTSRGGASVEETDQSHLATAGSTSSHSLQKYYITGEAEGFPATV
Procedure, shortened: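 Agonist-mode confirmation run in the presence of 10.0nM (final) ICI-182,780 antagonist. The reporter was ERE-driven luciferase in VM7Luc4E2 cells, grown in charcoal-stripped serum. Cells were exposed to 15-concentration compound series for 22hr, then ONE-Glo luminescence was read.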

[5] = qHTS assay to identify small molecule agonists or antagonists of the thyroid stimulating hormone receptor (TSHR) signaling pathway - wild type cell line counter screen (AID 1259384)
Procedure, shortened: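 Counter screen in untransfected Hek293: compounds (15-point titration, triplicate) plus phosphodiesterase inhibitor Ro20-1724 added after 18 h plating; 30 min RT. Intracellular cAMP via competitive d2/cryptate immunoassay, 1 h incubation.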

[6] = molecular target: Thyrotropin receptor (Homo sapiens) (UniProt P16473); test: qHTS assay to identify small molecule antagonists of the thyroid stimulating hormone receptor (TSHR) signaling pathway (AID 1259385); also: nearly all actives have a fitted effect of over 20% in size
Thyrotropin receptor (Homo sapiens), sequence (P16473 whole entry, looked up): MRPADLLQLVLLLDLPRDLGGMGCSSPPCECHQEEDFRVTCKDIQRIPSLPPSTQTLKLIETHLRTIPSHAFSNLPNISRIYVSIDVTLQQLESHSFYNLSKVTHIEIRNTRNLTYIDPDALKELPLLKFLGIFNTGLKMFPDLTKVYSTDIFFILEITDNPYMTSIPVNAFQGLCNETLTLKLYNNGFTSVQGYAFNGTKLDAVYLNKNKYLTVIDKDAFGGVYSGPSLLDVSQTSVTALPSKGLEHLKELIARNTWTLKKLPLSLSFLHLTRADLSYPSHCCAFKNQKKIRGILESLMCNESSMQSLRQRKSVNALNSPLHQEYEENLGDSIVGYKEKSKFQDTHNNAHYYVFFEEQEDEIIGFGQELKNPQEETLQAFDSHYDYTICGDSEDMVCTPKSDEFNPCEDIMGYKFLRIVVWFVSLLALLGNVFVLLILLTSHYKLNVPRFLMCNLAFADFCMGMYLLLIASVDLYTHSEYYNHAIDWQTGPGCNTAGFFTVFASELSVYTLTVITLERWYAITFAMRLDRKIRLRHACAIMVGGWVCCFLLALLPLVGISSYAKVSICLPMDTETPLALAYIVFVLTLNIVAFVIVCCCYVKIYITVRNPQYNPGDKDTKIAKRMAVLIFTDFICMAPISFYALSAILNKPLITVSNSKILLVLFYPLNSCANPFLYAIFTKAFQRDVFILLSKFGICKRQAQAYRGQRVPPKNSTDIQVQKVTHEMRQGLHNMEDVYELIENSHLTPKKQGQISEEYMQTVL
Procedure, shortened: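 Antagonist mode: compound-treated TSHR-expressing HEK293 cells were stimulated with 1.5 ng/mL TSH (final) in presence of Ro20-1724 for 30 min at RT. HTRF cAMP detection after 1 h; each compound tested at 15 concentrations, triplicate.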

[7] = molecular target: Estrogen receptor beta (Homo sapiens) (UniProt Q92731); test: qHTS assay to identify small molecule antagonists of the estrogen receptor beta (ER-beta) signaling pathway (AID 1259378; active = well fitted inhibition curve with a large enough effect in the signal ratio in the repeat runs, not every such curve was filed as active; the % refers to the signal ratio)
Estrogen receptor beta (Homo sapiens), sequence (Q92731 whole entry, looked up): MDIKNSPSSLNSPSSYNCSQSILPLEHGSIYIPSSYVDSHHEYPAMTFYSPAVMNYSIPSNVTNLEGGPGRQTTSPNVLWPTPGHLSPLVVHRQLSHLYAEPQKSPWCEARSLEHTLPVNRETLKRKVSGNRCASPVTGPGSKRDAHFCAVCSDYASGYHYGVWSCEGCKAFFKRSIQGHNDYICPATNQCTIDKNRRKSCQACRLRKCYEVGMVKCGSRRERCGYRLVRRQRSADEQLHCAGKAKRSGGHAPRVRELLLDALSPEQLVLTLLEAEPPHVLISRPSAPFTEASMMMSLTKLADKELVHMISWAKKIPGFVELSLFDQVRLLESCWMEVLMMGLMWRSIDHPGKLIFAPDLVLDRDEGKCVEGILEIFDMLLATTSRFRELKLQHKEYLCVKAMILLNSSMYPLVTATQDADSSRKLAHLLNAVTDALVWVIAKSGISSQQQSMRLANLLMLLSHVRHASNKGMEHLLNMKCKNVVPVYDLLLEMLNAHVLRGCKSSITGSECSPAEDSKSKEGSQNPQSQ
Procedure, shortened: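 Antagonist mode: compounds added to beta-lactamase reporter HEK293T ER-beta-UAS cells stimulated with E2 (1nM final), 16 hr at 37C. LiveBLAzer B/G FRET substrate, 2 hours room temperature, fluorescence read-out.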

[8] = qHTS assay to identify small molecule agonists of the estrogen receptor beta (ER-beta) signaling pathway - cell viability counter screen (AID 1259380; active = well fitted curve in the direction sought with a large enough effect in the repeat runs; an effect the other way counts as inactive or inconclusive; also: nearly all actives have a fitted effect of over 30% in size; also: potency is read from the fitted curve at half-maximal effect)
Procedure, shortened: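 Cell viability counter screen: CellTiter-Glo luminescence (30 min, room temperature) measured in the same wells as the beta-lactamase readout, after 16 hr compound exposure at 37C of ER-beta-bla HEK293T cells in 2% charcoal-stripped FBS medium.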

[9] = molecular target: Androgen receptor (Homo sapiens) (UniProt P10275); test: qHTS assay to identify small molecule agonists of the androgen receptor (AR) signaling pathway in the presence of an antagonist (AID 1259381); also: nearly all actives have a fitted effect of over 15% in size
Androgen receptor (Homo sapiens), sequence (P10275 whole entry, looked up): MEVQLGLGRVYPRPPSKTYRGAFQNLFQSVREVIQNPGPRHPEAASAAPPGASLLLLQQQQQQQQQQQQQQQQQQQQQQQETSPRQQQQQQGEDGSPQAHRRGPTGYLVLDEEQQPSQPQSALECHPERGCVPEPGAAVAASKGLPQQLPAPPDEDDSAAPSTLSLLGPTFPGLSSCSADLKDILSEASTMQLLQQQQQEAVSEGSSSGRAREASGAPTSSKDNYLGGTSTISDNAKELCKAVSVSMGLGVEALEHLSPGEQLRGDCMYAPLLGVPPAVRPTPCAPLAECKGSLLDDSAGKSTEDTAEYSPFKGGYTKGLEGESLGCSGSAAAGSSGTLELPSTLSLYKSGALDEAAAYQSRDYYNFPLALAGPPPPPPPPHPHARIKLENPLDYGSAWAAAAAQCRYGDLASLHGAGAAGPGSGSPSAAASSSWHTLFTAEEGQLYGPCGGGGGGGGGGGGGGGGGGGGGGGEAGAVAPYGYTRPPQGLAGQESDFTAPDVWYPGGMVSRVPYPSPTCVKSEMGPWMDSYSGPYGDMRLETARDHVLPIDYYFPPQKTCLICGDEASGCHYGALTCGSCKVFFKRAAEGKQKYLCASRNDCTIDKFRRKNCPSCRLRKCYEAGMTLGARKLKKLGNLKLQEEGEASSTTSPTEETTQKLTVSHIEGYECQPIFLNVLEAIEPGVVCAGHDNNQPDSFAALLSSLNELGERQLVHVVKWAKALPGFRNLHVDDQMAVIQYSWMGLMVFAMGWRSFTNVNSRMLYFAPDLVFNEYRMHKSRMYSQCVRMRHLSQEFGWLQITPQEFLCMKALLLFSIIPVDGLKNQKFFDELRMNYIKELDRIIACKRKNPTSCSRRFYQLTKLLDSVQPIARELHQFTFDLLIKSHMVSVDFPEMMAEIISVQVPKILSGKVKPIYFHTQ
Procedure, shortened: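 Agonist-mode confirmation run against 3.0 uM final nilutamide: compounds titrated at 15 concentrations onto MDA-kb2 MMTV-luciferase reporter cells. Luminescence measured with ONE-Glo following 16 hr incubation, 37C, 0% CO2.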

[10] = molecular target: Estrogen receptor beta (Homo sapiens) (UniProt Q92731); test: qHTS assay to identify small molecule agonists of the estrogen receptor beta (ER-beta) signaling pathway (AID 1259377; active = well fitted activation curve with a large enough effect in the signal ratio in the repeat runs, not every such curve was filed as active; the % refers to the signal ratio)
Procedure, shortened: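 Beta-lactamase reporter readout: fluorescence of LiveBLAzer B/G FRET substrate after 2 h at room temperature, following 16 h compound treatment of ER-beta-UAS-bla HEK293T cells at 37C in 2% charcoal-stripped FBS medium.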
% is scaled to controls: 0 for no effect and ±100 for the full control effect.

CCc1ccccc1N
inactive: Potency [1] | Potency [2] | Potency [3] | Potency [4] | outcome [5] | Potency [6]

C1CS1
inactive: Potency [1] | Potency [2] | Potency [3] | Potency [4] | outcome [5] | Potency [6]

NNCCO
inactive: Potency [1] | Potency [7] | Potency [2] | Potency [3] | Potency [4] | outcome [5] | Potency [6]

Nc1ccccc1C(=O)OCC(O)CO (configuration not stated)
inactive: Potency [1] | Potency [2] | Potency [8] | Potency [9] | Potency [3] | Potency [4] | outcome [5] | Potency [6]

CCCC[N+]1(C)[C@@H]2CC(OC(=O)[C@H](CO)c3ccccc3)C[C@H]1[C@@H]1O[C@@H]12 (some centres not stated)
inactive: Potency [1] | Potency [2] | Potency [8] | Potency [4] | outcome [5] | Potency [6]

CCCCCCCCCCCCN=C(N)N
active: Potency [1] 671 nM
inactive: activity change, negative = cytotoxicity [2] -9.57% [at 3.27 µM] | activity change, negative = cytotoxicity [3] -18.7% [at 3.27 µM] | activity change, negative = inhibition [6] 0.876% [at 3.27 µM]

C=CCOCC1CO1 (configuration not stated)
inactive: Potency [1] | Potency [2] | Potency [8] | Potency [3] | Potency [4] | outcome [5] | Potency [6]

O=C(O)C(O)C(O)C(=O)O (configuration not stated)
inactive: Potency [1] | Potency [2] | Potency [8]

CCC[N+](CCC)(CCC)CCC
inactive: Potency [1] | Potency [2] | Potency [8] | Potency [3] | Potency [4]

C=CCSSCC=C
inactive: Potency [1] | Potency [2] | Potency [8] | Potency [3] | Potency [6]

CCC(C)(C)O
inactive: Potency [1] | Potency [2] | Potency [3] | Potency [4] | outcome [5]

CCOC(=O)NC(O)C(Cl)(Cl)Cl (configuration not stated)
inactive: Potency [1] | Potency [2] | Potency [8] | Potency [3] | Potency [4] | outcome [5] | Potency [6]

CC(Cl)C(=O)O (configuration not stated)
inactive: Potency [1] | Potency [2] | Potency [8] | Potency [9] | Potency [3] | Potency [6]

CCNC(=O)NC(=O)/C(C#N)=N/OC
inactive: Potency [1] | Potency [2] | Potency [3] | Potency [4] | outcome [5] | Potency [6]

CCCCCCCCCCCCCCCl
inactive: Potency [1] | Potency [2] | Potency [8] | Potency [4] | outcome [5] | Potency [6]

C#CC(O)(C=CCl)CC (configuration not stated)
inactive: Potency [1] | Potency [2] | Potency [8] | Potency [9] | Potency [4] | Potency [6]

COc1cc(CC(C)N)c(OC)cc1Br (configuration not stated)
active: Potency [1] 15900 nM | Potency [8] 63.2 µM
inactive: Potency [2] | Potency [6]

[Cl-].[Cl-].[Hg+2]
active: Potency [1] 34.2 nM and 243 nM | Potency [8] 5.42 µM and 3.86 µM | Potency [3] 4.31 µM and 4.86 µM
inactive: Potency [2]

O=C(O)c1ccc(=O)[nH]c1
inactive: Potency [1] | Potency [2] | Potency [8] | Potency [9] | Potency [4] | Potency [6]

Clc1ccccc1
inactive: Potency [2] | Potency [3] | Potency [4] | outcome [5]
active: Potency [1] 479 nM

CCCBr
inactive: Potency [1] | Potency [2] | Potency [8] | Potency [3] | Potency [4]

CCCCCCCCCCCC[N+](C)(C)CCOc1ccccc1
active: Potency [1] 3.44 µM and 473 nM | Potency [2] 68.6 µM | Potency [8] 21.7 µM and 11.9 µM | Potency [3] 19.3 µM and 15 µM
inactive: Potency [4] | outcome [5] | Potency [6]

CCOC(C(=O)OCCN(C)C)(c1ccccc1)c1ccccc1
inactive: Potency [1] | Potency [2] | Potency [8] | Potency [3] | Potency [6]

N#CC1(N=NC2(C#N)CCCCC2)CCCCC1
inactive: Potency [2] | Potency [8] | Potency [3] | outcome [5] | Potency [6]
active: Potency [1] 21700 nM

Nc1c(Br)cc(Br)c2c1C(=O)c1ccccc1C2=O
inactive: activity change, negative = inhibition [1] -1.9% [at 19 µM] | activity change, negative = cytotoxicity [2] -5.97% [at 19 µM] | activity change, negative = cytotoxicity [8] -3.72% [at 19 µM] | activation [9] 0.208% [at 19 µM] | activity change, negative = cytotoxicity [3] 0.853% [at 19 µM] | activation [4] 1.8% [at 19 µM] | cAMP activity change [5] 2.44% [at 18.9 µM] | activity change, negative = inhibition [6] -1.61% [at 19 µM]

CC[N+]1(C)CCCC(OC(=O)C(O)(c2ccccc2)c2ccccc2)C1 (configuration not stated)
inactive: Potency [1] | Potency [2] | Potency [8] | Potency [3] | Potency [6]

COC(=O)Cc1ccccc1
inactive: Potency [1] | Potency [2] | Potency [4]

Cc1cccc(C)c1NC1=NCCCS1
inactive: Potency [1] | Potency [2] | Potency [8] | Potency [3] | Potency [4] | outcome [5] | Potency [6]

CC[N+]1(CCOC(=O)C(O)(c2ccccc2)c2ccccc2)CCCCC1
inactive: Potency [1] | Potency [2] | Potency [3] | Potency [6]

Cc1ccc2c(C)cccc2c1
inactive: Potency [1] | Potency [2] | Potency [8] | Potency [4] | outcome [5] | Potency [6]

CC(C)OC(=O)Cc1ccccc1
inactive: Potency [1] | Potency [2] | Potency [3] | Potency [4] | outcome [5] | Potency [6]

C=CC(C)(CCC=C(C)C)OC(=O)c1ccccc1N (configuration not stated)
inactive: Potency [1] | Potency [2] | Potency [8] | Potency [3] | outcome [5] | Potency [6]

NCCc1cc(O)c(O)cc1O
inactive: Potency [1] | Potency [8] | Potency [3] | Potency [4] | outcome [5]

CCCN(CCC)c1c([N+](=O)[O-])cc(C(C)C)cc1[N+](=O)[O-]
inactive: Potency [10] | Potency [7] | Potency [2] | Potency [3] | Potency [4] | outcome [5] | Potency [6]

C=CCc1ccc(OC(=O)Cc2ccccc2)c(OC)c1
inactive: Potency [10] | Potency [7] | Potency [2] | Potency [3] | outcome [5]
